Test results: PubChem BioAssay AID493203 (National Center for Advancing Translational Sciences (NCATS), 2011)
Inconclusive results are not listed. Activity calls are given as the source filed them. The call rests on the fitted dose curve; in most records, active means well fitted activation curve with a large enough effect; inconclusive means small, poorly fitted or top-dose-only effect; inactive means flat fitted curve, though single readings scatter.

Experiment: qHTS Assay for NPC1 Promoter Activators: Initial hit validation from the primary screen
Conditions: Huh7 NPC1 promoter-luciferase reporter, luminescence, 24 h; series mostly up to 46.1 µM
Method in brief: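 Promoter activation measured as luciferase luminescence (Amplite reagent, 10 minutes ambient) after 24 hours' compound exposure at 37C. Cells: NPC1-luciferase Huh7, 1500 per well, reduced-serum OP-MEM I plus 10% FBS.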
Potency means the concentration at half of the fitted maximal effect.

Potency, active:
CCOC(=O)c1csc(COc2ccc(OC)cc2)n1 705 nM
O=C(CSc1nnc(-c2ccccn2)o1)Nc1ccccc1F 1120 nM
Cc1ccc(NC(=O)NC(=O)c2ccccc2)cc1F 499 nM
COC(=O)c1ccc(NC(=O)c2ccc3nc(C)sc3c2)cc1 888 nM
COC(=O)c1ccccc1S(=O)(=O)NNC(=O)Nc1ccccc1 12500 nM
O=C(COC(=O)c1ccc(-c2nnc(-c3ccccc3)o2)cc1)c1ccccc1 396 nM
N#CC/C(N)=N/NC(=O)CCCNc1ncc(C(F)(F)F)cc1Cl 15800 nM
CCOC(=O)c1ccc(-c2nnc(-c3ccc(Cl)cc3Cl)o2)cc1 2500 nM
Cc1ccc(N=Cc2sc(O)c3ccccc23)c(C)c1 1770 nM

Potency, inactive:
CC(=O)Nc1ccc(NC(=O)COc2ncnc3ccccc23)cc1
COC(=O)c1sccc1NC(=S)OC
COc1ccc(C(c2nnnn2CCc2ccccc2)N2CCN(C3CCCC3)CC2)cc1 (stereo not drawn)
Cc1ccc(NC(=O)c2cccc(N3C(=O)CCC3=O)c2)nc1
COc1ccc(-n2c(N)c(C(=O)NCc3ccco3)sc2=S)cc1
CC1=C(C(=O)OC2CCCC(C)C2)C(c2ccccc2)NC(=O)N1 (stereo not drawn)
O=C(NC1CCCC1)C(c1ccc(F)cc1)N(C(=O)c1csnn1)c1ccccc1 (stereo not drawn)
CC(=O)c1cccc(NC(=O)N2CCOCC2)c1
C=CCn1c(C)nnc1SCC(=O)Nc1nccs1
COc1cccc(CNC(=O)CN(c2cc(C)cc(C)c2)S(=O)(=O)c2c(C)noc2C)c1
O=C(CSc1nnc(Cc2cc(=O)[nH]c(=O)[nH]2)n1-c1ccc(Cl)cc1)NC1CCCC1
CC1CCCN(S(=O)(=O)c2ccc(C(=O)Nc3nnc(-c4ccncc4)o3)cc2)C1 (stereo not drawn)
Brc1ccccc1-c1nnc(CSc2nnc3sc4ccccc4n23)o1
NCCOc1ccccc1-c1ccccc1
O=S(=O)(c1cccs1)N1CCN(c2ncccn2)CC1
CN(C)/C=N/c1c(C#N)cnn1-c1nc2ccccc2s1
Cc1ccccc1NC(=O)CSc1ccc(-c2cccnc2)nn1
O=C(c1cccc(Oc2ccc([N+](=O)[O-])cc2)c1)N1CCOCC1
O=C(NNC(=O)C1COc2ccccc2O1)c1ccccc1O (stereo not drawn)
CCOc1cc(C2C(C#N)=C(N)Oc3n[nH]c(C)c32)ccc1OCCN1CCOCC1 (stereo not drawn)
COc1cccc(C(C(=O)NC2CCCC2)N(CCC(C)C)C(=O)CCC(=O)Nc2cc(C)on2)c1 (stereo not drawn)
Cc1nn(CCCC(=O)NCc2ccc(F)cc2)c(C)c1[N+](=O)[O-]
Cc1nc(SCC(=O)NC(=O)NC(C)(C)C)nc(C)c1C
S=C1NCN(CCc2ccccc2)CN1Cc1ccccc1
